The source made the active and inactive calls. How the calls were made is not given here.

A short description of the assay: inhibition of Brca1/Bard1 split-luciferase complementation, confirmation, counter-screen for Mdm2/MdmX interaction inhibitor project, luminescence, single concentration (AID 504668). The note with it: Brca1/Bard1 bimolecular luciferase complementation counterscreen, at 8 µM, hits give high values. Background: Counterscreens check selectivity or assay interference.
On to `O=c1c2ccccc2nc(COc2ccccc2)n1/N=C/c1ccc(O)cc1O`, for which the inhibition (usually the percentage by which the read-out fell short of the control) was 31% (active).
The result for `O=C(CCCN1C(=O)/C(=C/c2cccc(Br)c2)SC1=S)Nc1ccccn1` reads 31% (active); that for `C(=N\Nc1nc2ccccc2[nH]1)/c1cccc2nccnc12`, 31.8% (active); that for `Cc1cc(C(=O)CSc2nnc3ccccn23)c(C)n1-c1ccccc1`, 29.6% (active).
For the compound `O=C(Nc1ccc(-c2nc3ccc(NC(=O)c4cccs4)cc3[nH]2)cc1)c1cccs1`, the inhibition was 33.7% (active).
The value for `Cc1ccc(Cc2c(C)c(C#N)c3[nH]c4ccccc4n3c2=O)cc1` was 35.8% (active).
The result for `Nc1ccc(C(=O)OCc2nc3cc4ccccc4cc3[nH]2)cc1` reads 34.5% (active); that for `CCc1ccc(NC(=O)[C@H](Cc2c[nH]c3ccccc23)NC(=O)[C@@H]2Cc3ccccc3CN2)cc1`, 24.1% (active); that for `Cc1nc(-n2[nH]c3c(c2=O)CCCC3)[nH]c(=O)c1Cc1ccccc1`, 30.8% (active).
For the compound `COc1ccc(/C=C2/SC(=S)N(CCCC(=O)N3CCN(C)CC3)C2=O)cc1`, the inhibition was 31.7% (active).
The value for `CCOc1cc(/C=C2/NC(=O)N(CC(=O)Nc3cccc(C)c3)C2=O)ccc1OC` was 32.2% (active).
In the case of `CCOC(=O)COc1ccc(/C=C/[N+](=O)[O-])c(OCC(=O)OCC)c1`, the inhibition was 23.7% (active).
In the case of `Cc1nc(/N=C(\N)NC(=O)NC2CCCCC2)nc2ccccc12`, the inhibition was 34.4% (active).
The value for `NC(N)=N/N=C/c1ccc(OCc2ccccc2Cl)cc1` was 32.5% (active).
Consider `O=C(N/N=C(\c1ccccc1)c1cccnc1)c1cccc(F)c1`, for which the inhibition is 33.2% (active).
The value for `O=C(Nc1nc(-c2ccccn2)cs1)c1cc(Cl)ccc1[N+](=O)[O-]` was 32.3% (active).
The value for `CCS(=O)(=O)c1ccc(N=Nc2ccc(O)c3ncccc23)c(OC)c1` was 31.8% (active); that for `Cc1cccn2c(=O)c3cc(C(=O)NCCN4CCOCC4)c(=N)n(Cc4ccc(F)cc4)c3nc12` was 34.8% (active).
The value for `O=C1c2ccccc2NC(c2ccc(Cl)cc2Cl)N1O` (stereo not given) was 30.7% (active); that for `CC(Oc1ccc(F)cc1)C(=O)Nc1nc(-c2ccccn2)cs1` (stereo not given) was 35.6% (active); that for `Cc1ccc2cc(CN(CC3CCCO3)C(=S)Nc3ccccc3)c(=O)[nH]c2c1C` (stereo not given) was 35.3% (active).
On to `O=C1Nc2cccnc2N(C(=O)CCl)c2ccccc21`, for which the inhibition is 31.2% (active).
The result for `CCn1c(SCc2c(Cl)cccc2Cl)nc2nc3c(cc2c1=O)CCCC3` reads 35.8% (active).
For the compound `COc1ccc(/C=C2\SC(=S)N(CCC(=O)NCCc3ccc(O)cc3)C2=O)cc1`, the inhibition is 27.4% (active).
Take `CN(C(=O)c1ccc(S(=O)(=O)c2cccc(Cl)c2)c([N+](=O)[O-])c1)C1CCCCC1`: the inhibition is 28.9% (active).
The value for `O=C(CCl)N1CCN2C(=O)c3ccccc3C12c1ccc(Cl)cc1` (stereo not given) was 28.5% (active); that for `CCOc1cc(CNCCO)cc(Br)c1OCc1ccc(Cl)cc1Cl` was 25.5% (active).
The result for `CCCCCCCCCC(=O)N[C@@H]1c2cc(OC)c(OC)cc2C[C@H]1OCc1ccccc1` reads 35.8% (active); that for `C=C(C(=O)c1ccccc1)C(C)CC(=O)c1ccccc1` (stereo not given), 32.4% (active); that for `CCCOc1ccc(/C=N/Nc2cc(N3CCOCC3)ncn2)c(O)c1`, 23.7% (active).
Regarding `Cc1csc2nc(O)c(C(=O)NC3CCCCC3)c(=O)n12`, the inhibition is 35% (active).
The value for `Cc1ccc(C(=O)N2C(CC(=O)Nc3ccc(Cl)cc3)C(=O)NC3CCCCC32)cc1` (stereo not given) was 24.8% (active); that for `COc1ccc(OC)c2sc(NC(=O)CCS(=O)(=O)c3ccccc3)nc12` was 23.8% (active).
Take `Cc1cccc(/C=N/NC(=O)c2c(-c3ccccc3)noc2C)c1O`: the inhibition is 35.6% (active).
On to `CCOC(=O)C1=C(c2ccccc2)NC(=O)NC1c1ccc(O)c(Cl)c1` (stereo not given), for which the inhibition was 30.5% (active).
Consider `C[C@@]12C(=O)Nc3ccccc3C(=O)N1[C@H]1c3cc(Br)ccc3OC[C@@H]1[C@@H]2c1ccccc1`, for which the inhibition is 30.8% (active).
The value for `O=C(CNc1ccc(F)cc1)N/N=C/c1c(O)ccc2ccccc12` was 27.9% (active).
The result for `COc1ccc(C2=Nn3c(nnc3-c3ccccc3F)SC2)cc1OC1CCCC1` reads 28.6% (active); that for `O=C(Cc1ccccc1)N/N=C/c1cc(Br)cc(Cl)c1O`, 29.2% (active).
Consider `Cn1nnnc1Sc1ncnc2scc(-c3ccccc3Br)c12`, for which the inhibition is 25% (active).
